CYP2C19 inh: inhibitors of human CYP2C19; AID 778; P33261; hit rate 21% among 96,000; CYP2C19 Supersomes, luciferin-H EGE luminescence, 30 min; inhibition, % at 5 µM;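 active means CYP2C19 inhibition above a set limit at 5 µM in the primary screen, cut at about 50% in these data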;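 further: plate controls were negative control wells for no effect and 2.5 mM tranylcypromine positive control for full effect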
Mac1 fbg inh: blocks human CD11b/CD18 adhesion to fibrinogen | P05107+P11215 | K562 CD11b/CD18 adhesion to fibrinogen, ATPlite luminescence; Mn2+ added to activate the integrin | hit rate 0.54% among 93,000 | inhibition, % at 10 µM;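 active means primary inhibition of 50% or more at 10 µM, then 40% or more on retest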
CD11b adhes enh: enhancers of human CD11b/CD18 binding to fibrinogen; P05107+P11215; K562 CD11b/CD18 adhesion to fibrinogen, ATPlite luminescence; activation, % at 10 µM; hit rate 0.07% among 93,000; AID 1499;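 active means 10 µM primary screen giving 50% or more activity, confirmed by 40% or more on retest at that dose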
CYP2C19 act: cytochrome P450 2C19 (human) activation. AID 1025. activation factor at 5 µM. recombinant CYP2C19, luciferin-H EGE luminescence; stronger effect = higher value; 0 = fully inhibited enzyme, 1 = untreated enzyme. 96,000 tested, under 10 active. P33261;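 active means activation factor of at least 2 at 5 µM in the primary screen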;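 further: 0 = wells with 2.5 mM tranylcypromine and 1 = vehicle-only wells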
CYP2C9 act: activators of human CYP2C9. P11712. recombinant CYP2C9, luciferin-H conversion, luminescence; stronger effect = higher value; factor 1 = untreated enzyme, 0 = blocked. activation factor at 5 µM. hit rate 1.4% among 96,000. AID 1024;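 active means activation factor of 2 or more for CYP2C9 at a 5 µM dose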;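 further: 0 = sulfaphenazole-blocked wells and 1 = vehicle-only wells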
Target sequence (P11712 whole entry, looked up): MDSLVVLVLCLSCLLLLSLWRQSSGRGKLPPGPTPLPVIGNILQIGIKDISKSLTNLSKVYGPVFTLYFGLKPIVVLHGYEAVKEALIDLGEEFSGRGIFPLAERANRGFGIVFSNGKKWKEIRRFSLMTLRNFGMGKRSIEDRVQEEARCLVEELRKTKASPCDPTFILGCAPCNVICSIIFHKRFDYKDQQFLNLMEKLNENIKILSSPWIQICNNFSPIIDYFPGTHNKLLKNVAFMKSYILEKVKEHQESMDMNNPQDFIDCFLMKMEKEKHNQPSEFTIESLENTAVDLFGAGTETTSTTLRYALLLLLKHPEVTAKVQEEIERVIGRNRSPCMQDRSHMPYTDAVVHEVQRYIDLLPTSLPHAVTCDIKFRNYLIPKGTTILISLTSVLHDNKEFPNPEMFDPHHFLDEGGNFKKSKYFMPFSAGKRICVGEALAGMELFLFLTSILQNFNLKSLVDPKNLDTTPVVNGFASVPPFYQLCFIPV
CYP2C9 inhib: inhibitors of human CYP2C9; P11712; hit rate 20% among 96,000; CYP2C9 Supersomes, luciferin-H conversion, luminescence; inhibition, % at 5 µM; AID 777;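 active means blocking of liver enzyme CYP2C9 beyond about 50% at 5 µM, limit read from the data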
* hit, by the source's call; x = no result shown. Most compounds without a hit are left out; they make up all but 28% or so of the library.

SMILES | CYP2C19 inh | Mac1 fbg inh | CD11b adhes enh | CYP2C19 act | CYP2C9 act | CYP2C9 inhib
CSCCC(NC(=O)c1ccco1)C(=O)OCC(=O)Nc1sccc1C#N (stereo not given) | 55.3* | -5.1 | 0.3 | 0.4 | 0.2 | 78.1*
CN(C)c1ccc(-c2noc(-c3ccccc3O)n2)cc1 | 12.1 | 45.4 | -6.1 | 0.9 | 1 | 2.4
Cc1ccc(Nc2cc(-n3nc(C)cc3C)ncn2)c(C)c1 | 54.4* | -3.4 | -2.8 | 0.5 | 0.7 | 27.0
Cc1ccc(CSc2nc3sc(C)c(C)c3c(=O)n2Cc2ccco2)cc1 | 35.3 | -6.7 | -1.9 | 0.6 | 0.5 | 49.2
O=C(CCl)Nc1cccc(-c2cnc3ccccc3n2)c1 | 79.8* | 9.9 | -0.3 | 0.2 | 1.3 | -30.9
Cc1nc2ccccc2c(=O)n1NC(=O)COc1ccccc1 | 6.3 | -23.5 | -3.2 | 0.9 | 0.5 | 47.1
O=C(O)c1ccc(C(=O)c2ccc3c(c2)C(=O)N(Cc2ccco2)C3=O)cc1 | 9.5 | -23.1 | 0.2 | 0.9 | 0.6 | 44.5
CCCS(=O)(=O)N1CCC(C(=O)NCc2ccco2)CC1 | 2.3 | -8.7 | -0.8 | 1 | 0.9 | 7.4
COc1ccccc1NC(=O)CSc1nnc(-c2ccccc2)o1 | 59.1* | -0.1 | 0.3 | 0.4 | 0.9 | 14.7
COc1ccc(NC(=O)/C=C/C(=O)O)cc1Cl | -13.1 | -8.4 | -3.8 | 1.1 | 1.1 | -6.5
O=c1[nH]c(=O)n(CCO)c2nnn(Cc3ccccc3)c12 | 9.2 | -8.8 | 1.9 | 0.9 | 1.1 | -7.8
O=C(CCc1ccc(CCC(=O)c2cccs2)s1)c1cccs1 | 89.4* | 39.7 | -2.8 | 0.1 | 0.1 | 92.7*
CN(C)CCCOC(=O)c1ccccc1Cl | 19.9 | -5.5 | 1.4 | 0.8 | 0.8 | 22.5
COc1cc(C(C)=O)ccc1OCC(=O)c1cc(C)n(C2CC2)c1C | 58.0* | -6.1 | -0.4 | 0.4 | 1.3 | -31.5
COc1ccc(N(CC(=O)NC2CCCC2)C(=O)c2ccc(N3CCCCC3)nc2)cc1 | 10.7 | -8.8 | -3.2 | 0.9 | 0.2 | 78.2*
COC(=O)c1ccc(N2C(=O)CC(NCc3ccccc3)C2=O)cc1 (stereo not given) | 42.9 | -10.4 | -3.1 | 0.6 | 0.8 | 16.9
CCCc1nn(-c2cc(Cl)ccc2OC)c2c1C(=O)CCC2 | 58.6* | 7.6 | -8.7 | 0.4 | 0.6 | 41.8
Cc1ccc(-c2nc3ccccc3[nH]2)cc1NC(=S)NC(=O)c1ccccc1Br | 37.6 | x | x | 0.6 | 0.4 | 63.0*
O=C(NCCc1ccccc1F)C1CCCN1S(=O)(=O)c1ccccc1 (stereo not given) | 78.8* | -13.4 | -0.1 | 0.2 | 0.7 | 25.7
COc1ccc(NC(=O)CN(c2cc(C)cc(C)c2)S(=O)(=O)c2c(C)n[nH]c2C)cc1 | 14.0 | 0.3 | 1.1 | 0.9 | 0.3 | 69.1*
O=C(Nc1cccc(C(F)(F)F)c1)/C(=C/c1ccco1)NC(=O)c1cccs1 | 34.3 | -12.0 | -5.8 | 0.7 | 0.9 | 12.7
CCOC(=O)c1cnc(SCc2nc(N)nc(Nc3ccc(C)cc3)n2)nc1N | 53.6* | 5.5 | -9.3 | 0.5 | 0.5 | 53.7*
O=C1CC(c2ccc(Cl)cc2)n2nc(N3C(=O)c4ccccc4C3=O)nc2N1 (stereo not given) | 28.8 | 1.6 | -0.2 | 0.7 | 0.7 | 32.1
CCOC(=O)C1=C(N)Oc2c(oc(CO)cc2=O)C1c1c(F)cccc1Cl (stereo not given) | 70.7* | -0.4 | -1.7 | 0.3 | 0.4 | 58.8*
COc1ccccc1-n1c(SCC(=O)N2CCc3ccccc32)nc2c(c1=O)SCC2 | -5.0 | 4.8 | -6.2 | 1.1 | 0.8 | 20.1
SMILES | CYP2C19 inh | Mac1 fbg inh | CD11b adhes enh | CYP2C19 act | CYP2C9 act | CYP2C9 inhib
CCCCCCn1c(=O)[nH]c2nc3cc(N)ccc3nc2c1=O | x | -13.1 | 5.4 | x | x | x
O=C(c1ccccc1)c1ccc(N2CCOCC2)c(F)c1 | 66.7* | 1.5 | -0.9 | 0.3 | 0.9 | 8.9
CC1=C(C(=O)Nc2ccccc2)C2(CCCCC2)C(C#N)=C(S)N1 | 68.3* | -32.4 | 1.8 | 0.3 | 0.2 | 83.6*
Fc1ccc(N=C2NN=C(c3cc(F)ccc3F)CS2)cc1 | x | 17.5 | 4.5 | x | x | x
Cc1nn(-c2ccccc2)c(C)c1C(=O)OCC(=O)NC12CC3CC(CC(C3)C1)C2 | 67.5* | x | x | 0.3 | 0.7 | 27.0
COc1ccc2oc(C(=O)OCC(=O)NCCN3C(=O)CSC3=O)c(C)c2c1 | x | -9.2 | -1.9 | x | x | x
COc1cc2c(cc1OC)-c1cc(N3CCCc4ccccc43)nc(=O)n1CC2 | 59.9* | 9.3 | -2.6 | 0.4 | 0.3 | 69.3*
CCOc1ccccc1NC(=S)NCc1ccco1 | 87.2* | -30.4 | 1.8 | 0.1 | 1.3 | -31.4
O=C(c1ccccc1Oc1ccccc1)N1CCN(c2ccccc2F)CC1 | 78.8* | 7.5 | -4.5 | 0.2 | 0.1 | 90.1*

Source: PubChem BioAssay (Sanford-Burnham Center for Chemical Genomics)
